From PubChem
FMDV inh: foot and mouth disease virus antiviral activity. FMDV antiviral cell-based qHTS. Potency, µM (highest dose often 57.9 µM), inactives show at the highest dose activity change, negative = inhibition, most hits filed as inhibitors. 410,000 compounds, 1.2% hits. AID 1159524; calls by dose curve; tested in HEK293T cells; note: read-out not given here; potency is the fitted concentration of half-maximal effect; nearly all actives have a fitted effect of over 45% in size
HCV inh: HCV inhibition. Huh7.5.1 HCVcc-Cre infection, luciferase reporter, 44 h. Potency, µM (doses to about 41.8 µM), for the others: at the highest dose activity change, negative = inhibition, hits mostly inhibitors. 340,000 compounds, 3.4% hits; note: potency is the fitted concentration of half-maximal effect
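Compounds are dispensed onto cells plated 4 h earlier at 1,000 per well, with HCVcc-Cre virus (about 0.5 moi) added next. Following 44 h of culture, luminescent signal is measured for 15 sec after 15 min with substrate at room temperature.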
HCMV inh: inhibitors of human cytomegalovirus; HFF cells, HCMV-luciferase reporter, 72 h; hits give low values; activity change, negative = inhibition, % at 57.5 µM; 410,000 compounds, 4.5% hits; AID 1259415; in the data active = activity change below about -60%; inconclusive = no clear call, values can overlap the other calls; inactive = above about -39%
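HFF cells seeded 16 h at 37C, treated with compounds, infected with luciferase-reporter HCMV at MOI 1 PFU/cell; luciferase read at 72 h post infection, normalized to buffer-only and Salinomycin controls.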
Lassa entry inh: Lassa virus entry inhibition | Lassa virus pseudotype entry inhibition, cell reporter | Potency, µM (top dose mostly 37.9 µM), without a hit: top-dose activity change, negative = inhibition, most hits filed as inhibitors | AID 540256 | 300,000 compounds, 1.2% hits; calls by dose curve; tested in HEK293 cells; note: potency is the fitted concentration of half-maximal effect; nearly all actives have a fitted effect of over 50% in size
FBPA Giardia inh: Giardia lamblia aldolase inhibition | A8B2U2 | purified Giardia FBPA | Potency, µM (series often up to 59.6 µM), without a hit: at the highest dose activity, negative = inhibition, hits mostly inhibitors | 290,000 compounds, 0.71% hits | AID 2451; note: potency is the fitted concentration of half-maximal effect; nearly all actives have a fitted effect of over 55% in size
Target sequence (A8B2U2 whole entry, looked up): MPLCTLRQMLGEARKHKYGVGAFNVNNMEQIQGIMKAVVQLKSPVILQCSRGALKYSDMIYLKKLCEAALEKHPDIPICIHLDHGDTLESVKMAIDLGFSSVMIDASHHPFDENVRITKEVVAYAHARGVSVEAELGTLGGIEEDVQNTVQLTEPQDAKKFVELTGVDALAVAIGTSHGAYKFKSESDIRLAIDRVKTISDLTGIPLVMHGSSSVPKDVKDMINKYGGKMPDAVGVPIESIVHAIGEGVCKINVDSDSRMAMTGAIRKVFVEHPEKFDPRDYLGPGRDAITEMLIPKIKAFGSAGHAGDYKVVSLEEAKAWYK
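Giardia FBPA (40 nM reagent) was preincubated 10 min at RT with compound (up to 57.5 uM final), then substrate plus GAPDH/TPI/NAD/arsenate coupling system with diaphorase/resazurin was added; resorufin fluorescence (525/598 nm) was read after 20 min.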
Marburg entry inh: blocks Marburg virus binding to or entry into cells; Marburg virus pseudotyped entry inhibition, cell reporter; Potency, µM (titrated, usually from 37.8 µM), for inactives: top-dose activity change, negative = inhibition, most hits filed as inhibitors; 300,000 compounds, 1.8% hits; calls by dose curve; tested in HEK293 cells; note: potency is the fitted concentration of half-maximal effect
An asterisk follows results filed as active; [ ] = another dose, or the depositor's remark. Sampled rows, rich in hits. Any-hit rate of the full collection: about 8.3%. Unless noted, calls come from the whole dose curve; as a rule, active = well fitted curve in the direction sought with a large enough effect; inconclusive = small, poorly fitted or top-dose-only effect, or another doubt; inactive = no such curve, though single readings can be large; an effect the other way counts as inactive or inconclusive. % is set by controls: 0 for no effect and ±100 for the full control effect.

For COc1ccc2nc3cc(Cl)ccc3c(NCCCN3CCN(CCCNc4c5ccc(Cl)cc5nc5ccc(OC)cc45)CC3)c2c1 the results were FBPA Giardia inh 1%.
`Cn1c(-n2cccc2)c(-c2c(-c3ccc(F)cc3)[nH]c3c2c(=O)n(C)c(=O)n3C)c(=O)n(C)c1=O` gave FMDV inh -15%, HCMV inh 27, Lassa entry inh 16%[46.1 µM] and Marburg entry inh 9%[46.1 µM].
Screening Cc1oc(-c2ccccc2Cl)nc1CN1CCCC1c1ccc(F)cc1 (centres undefined) returned FMDV inh 0%, HCV inh -13%, HCMV inh 16 and FBPA Giardia inh -2%.
Cc1ccc(NC(=O)c2ccc(S(=O)(=O)N3CCC(C)CC3)cc2)nc1 was read as FMDV inh -15%, HCV inh -29%, HCMV inh -64*, Lassa entry inh -26% and Marburg entry inh -24%.
Screening Cc1cc(C)cc(C(=O)Nc2cccc(NC(=O)c3ccco3)c2)c1 returned FMDV inh -9%, HCMV inh -73*, Lassa entry inh 0% and Marburg entry inh -19%.
CCOc1ccc(CCNC(=O)c2sc3nc4n(c(=O)c3c2C)CCCC4)cc1 was read as FMDV inh -19%, HCMV inh -13 and Lassa entry inh 7%[46.1 µM].
Screening O=C1NC2C(=CC(O)C(O)C2O)c2cc3c(c(O)c21)OCO3 (centres undefined) returned FMDV inh -10%, HCV inh 0.25µM*, HCMV inh -101*, Lassa entry inh inconclusive and Marburg entry inh inconclusive.
Cc1c(C)n(CCN(C)C)c2ccc(C(=O)OCCN(C)C)cc12 was read as FMDV inh -16%, HCV inh 11µM* and HCMV inh -10.
C[C@@H]1CN([C@@H](C)CO)C(=O)CCCn2cc(nn2)CO[C@H]1CN(C)C(=O)NC1CCCCC1 was read as HCMV inh -13.
For Cc1cc(NC(=O)c2cc(-c3ccncc3)nc3ccccc23)ccc1Br the results were FMDV inh inconclusive, HCV inh 8.9µM*, HCMV inh -14, Lassa entry inh inconclusive and Marburg entry inh inconclusive.
For CC(=O)N1CCOc2ccc(S(=O)(=O)NCC3CCC(C(=O)Nc4ccc(C)cn4)CC3)cc21 (centres undefined) the results were FMDV inh inconclusive, HCV inh inconclusive, HCMV inh -68*, Lassa entry inh inconclusive and Marburg entry inh inconclusive.
Screening COc1ccc(NC(=S)Nc2ccc(C)c(S(=O)(=O)N3CCCCC3)c2)cc1 returned HCV inh inconclusive, Lassa entry inh -4%, FBPA Giardia inh 4% and Marburg entry inh 15µM*.
`CC(C)=NOC[C@@H](O)[C@@H]1O[C@@H]2OC(C)(C)O[C@@H]2[C@H]1O` gave FBPA Giardia inh 1%[12.9 µM].
Screening CS(=O)(=O)c1ncc(Cl)c(C(=O)Nc2ccc3ccccc3c2)n1 returned FMDV inh 13µM*, HCV inh 11µM*, HCMV inh -98*, Lassa entry inh inconclusive, FBPA Giardia inh 4% and Marburg entry inh 8.9µM*.
`CCc1ccc(N/C(=N/c2nc(C)cc(C)n2)NC(C)=O)cc1` gave FMDV inh -9%, HCV inh -2%, HCMV inh -60* and FBPA Giardia inh 1%.
For C=CCN=C1NC(c2cccc(C(F)(F)F)c2)C(C(=O)OC)=C(C)N1CC (centres undefined) the results were Marburg entry inh 12%[14.2 µM].
CCc1ccc(NC(=O)CCS(=O)(=O)c2ccc(Br)cc2)cc1 was read as FMDV inh -3%, HCV inh 4%, HCMV inh -62* and FBPA Giardia inh 3%.
For COc1cccc(N2CCN(Cc3cc(=O)oc4cc(C)ccc34)CC2)c1 the results were FMDV inh -26%, HCMV inh 1, Lassa entry inh -15%[46.1 µM] and Marburg entry inh 3%[46.1 µM].
Screening Cc1sc(N/N=C/c2cccs2)nc1-c1ccccc1 returned FMDV inh -14%, HCV inh inconclusive, HCMV inh inconclusive, Lassa entry inh inconclusive, FBPA Giardia inh -2% and Marburg entry inh 7.9µM*.
`Cc1sc2nc(SCC(=O)C(C)(C)C)n(Cc3ccco3)c(=O)c2c1C` gave FMDV inh -20%, HCV inh inconclusive, HCMV inh -98*, Lassa entry inh 8.2µM*, FBPA Giardia inh -4% and Marburg entry inh inconclusive.
CC(C)ON(C(C(=O)NO)C(C)C)S(=O)(=O)c1ccc(-c2ccccc2)cc1 (centres undefined) was read as FMDV inh -12% and FBPA Giardia inh 0%.
For COc1ccc(/C=N/Nc2nnc(Cc3ccc(OC)c(OC)c3)c(=O)[nH]2)cc1 the results were FMDV inh -1%, HCV inh 1%, HCMV inh -68*, Lassa entry inh -3%, FBPA Giardia inh -7% and Marburg entry inh -52%.
Cc1ccc(S(=O)(=O)N2CCOCC2)cc1NC(=O)COC(=O)CNC(=O)c1ccc(Cl)cc1Cl was read as FMDV inh -12%, HCV inh 4%, HCMV inh -68*, Lassa entry inh 9% and Marburg entry inh 24%.
For Cc1ccc(OCc2cc(C(=O)N(C)CCc3ccccn3)no2)cc1C the results were FMDV inh 6%, HCV inh -6%, HCMV inh -4 and FBPA Giardia inh 0%.
CCCC[C@@H]1C[C@H]1C(NC(=O)c1ccco1)c1ccccc1 (some centres undefined) was read as FBPA Giardia inh 5%.
For CN1CCN(c2ccccc2NC(=O)c2ccc(-c3cccc([N+](=O)[O-])c3)o2)CC1 the results were FMDV inh 0%, HCV inh 5.6µM*, HCMV inh 31, Lassa entry inh inconclusive, FBPA Giardia inh 3% and Marburg entry inh inconclusive.
Screening O=C(CCS(=O)(=O)c1ccc(F)cc1)Nc1nc(-c2ccccn2)cs1 returned FMDV inh inconclusive, HCV inh -1%, HCMV inh -106* and FBPA Giardia inh inconclusive.
Screening Cc1nc2ccc(NC(=O)c3ccc(Cl)s3)cc2s1 returned FMDV inh 21%, HCV inh inconclusive, HCMV inh -15 and FBPA Giardia inh 0%.
